Screening results deposited in PubChem BioAssay by Small Molecule Screening Facility, UW Madison.
RMI-FANCM inh: disruptors of RMI1/RMI2 association with MM2 peptide – biochemical, fluorescence polarization, human, primary screen; RMI core complex (RMI1/RMI2) binding to FANCM MM2 peptide, human; FP signal (polarization) at 33 µM; RMI core complex with F-MM2 peptide; active compounds read low; 70,000 compounds, 0.58% hits; in the data active means FP signal below about 40
An asterisk follows results filed as active; ! = a repeat was not active. This is one part of a sample in which hits are shown more often than they occur.

SMILES | RMI-FANCM inh
CCNc1nc(SCC(=O)NC(=O)Nc2ccccc2)nc2sc3c(c12)CCN(C)C3 | 33*!
COC(=O)C1=C(C)NC(C)=C(C(=O)OCC(C)C)C1c1ccccc1[N+](=O)[O-] (centres undefined) | 21*!
CS(=O)(=O)c1ccc2nc(NC(=O)c3ccc(=O)n(Cc4ccc(Cl)cc4)c3)sc2c1 | 65
O=C(N1CCN(C(c2ccccc2)c2ccccc2)CC1)C1(c2cccs2)CCOCC1 | 57
O=C(OC[C@H]1O[C@H](OC(=O)c2cc(O)c(O)c(OC(=O)c3cc(O)c(O)c(O)c3)c2)[C@H](OC(=O)c2cc(O)c(O)c(OC(=O)c3cc(O)c(O)c(O)c3)c2)[C@@H](OC(=O)c2cc(O)c(O)c(OC(=O)c3cc(O)c(O)c(O)c3)c2)[C@@H]1OC(=O)c1cc(O)c(O)c(OC(=O)c2cc(O)c(O)c(O)c2)c1)c1cc(O)c(O)c(OC(=O)c2cc(O)c(O)c(O)c2)c1 | 29*
C(=NCc1ccccc1)c1ccc2c(c1)OCO2 | 53
COc1ccc(-c2cc(-c3ccc(C)c(C)c3)nc3sc(C(N)=O)c(N)c23)cc1 | 123
Cc1cn2c3c(=O)[nH]c(=O)n(C)c3nc2n1CCCN1CCC(C(N)=O)CC1 | 56
COc1ccc(-c2cc3ccc4c(c3oc2=O)CN(CC2CCCO2)CO4)cc1OC (centres undefined) | -5
COc1ccccc1Oc1cn[nH]c1-c1ccc(O)cc1O | 57
CC(C(=O)O)N1C(=O)/C(=C/C=C/c2ccco2)SC1=S (centres undefined) | 82
Cc1ccnc(NC(c2ccco2)c2c(C)[nH]c3ccccc23)c1 (centres undefined) | 88
Cc1cccc(Oc2nc3ccccn3c(=O)c2/C=C(\C#N)c2nc3ccccc3s2)c1 | 0*
Cc1ccc(C(=O)CSc2nnc3c(n2)[nH]c2ccccc23)cc1 | 2*
C=CCN(CC=C)S(=O)(=O)c1ccc(C(=O)Nc2nc3ccc(Br)cc3s2)cc1 | 68
C[C@]12CCC3c4ccc(OC(=O)CCC(=O)O)cc4CCC3C1CCC2=O (some centres undefined) | 53
CCc1c(C)nc(SCC(=O)N2CCCC2)[nH]c1=O | 63
CCN1C(=O)/C(=C/c2c(C)c(C#N)c(=O)n(C)c2N2CCN(c3ccc(F)cc3)CC2)SC1=S | 15*
Cn1c(=O)c2c(O)c(C=NCc3ccccc3)c(=O)n(-c3ccccc3)c2n(C)c1=O | 56
COc1ccc(Oc2ccc([N+](=O)[O-])cc2-c2nc(-c3ccccn3)no2)cc1 | 59
N#Cc1c(-c2ccc3c(c2)OCO3)cc(-c2ccccc2O)[nH]c1=O | 76
CC(C)c1ccc(/C=C/C(=O)N2CCC3(O)CCCCC3C2)cc1 (centres undefined) | 54
CCOc1ccc(-c2csc(-n3nc(C)cc3NC(=O)Cc3cccc(C)c3)n2)cc1 | 95
COc1ccc(S(=O)(=O)CCCC(=O)Nc2sc(C)c(C)c2C#N)cc1 | 52
Cc1ccccc1C(=O)N/N=C\c1ccc(OC(=O)c2ccccc2)cc1 | 63
SMILES | RMI-FANCM inh
COc1ccc(OC)c(S(=O)(=O)Nc2cc(Sc3ccccc3)c(O)c3ccccc23)c1 | 61
Cc1cc(NC(=O)Cc2ccc(F)cc2)n(-c2nc(C)c(C)c(=O)[nH]2)n1 | 69
CCOc1ccc(NC(=O)Cn2c(C)cc(C)c(S(=O)(=O)c3ccccc3)c2=O)cc1 | 64
CC(=O)Nc1ccc(C(=O)NCCNC(=O)c2ccc(S(=O)(=O)N(C)C)cc2)cc1 | 68
COc1ccc([N+](=O)[O-])c(OC)c1C(=O)Nc1nnc(C)s1 | 59
NC(N)=N/N=C\C=C\c1ccccc1 | 58
CCOCCn1c(=NC(=O)c2ccnn2C)sc2c(C)cc(C)cc21 | 50
Cc1cccc2sc(NC(=O)c3cc([N+](=O)[O-])ccc3Cl)nc12 | 49
Cc1ccc(NC(=O)c2ccc(Br)cc2)cc1N1CCCCC1=O | 53
O=c1[nH]c(SC/C=C/c2ccccc2)nc2[nH]ncc12 | 55
O=C(Nc1cccc(-c2nc3ccccc3[nH]2)c1)c1ccc(Cl)cc1 | 97
O=S(=O)(NCCOc1ccc2nnc(-c3ccccc3)n2n1)c1ccc2ccccc2c1 | 69
CS(=O)(=O)c1ccc(NC(=O)c2c(F)cccc2Cl)cc1 | 65
Cc1ccc(-c2nn(-c3ccccc3)cc2/C=C2\SC(=S)NC2=O)cc1F | 74
CCOC(=O)Cn1c(=NC(=O)c2ccccc2Br)sc2cccc(F)c21 | 63
O=C(Nc1nnc(-c2ccc(Br)cc2)o1)c1ccccc1[N+](=O)[O-] | 64
O=C(Nc1nc2c(s1)Cc1ccccc1-2)c1ccc(S(=O)(=O)N2CCCCC2)cc1 | 78
O=C(CCc1nc2sc3c(c2c(=O)[nH]1)CCCCC3)N1CCN(Cc2ccc3c(c2)OCO3)CC1 | 28*
COc1ccc(C(=O)CSc2nnc(-c3ccc(C(C)(C)C)cc3)n2-c2ccc3c(c2)OCO3)cc1 | 56
Cc1nc2cc3ccccc3cc2c(=O)n1/N=C\N(C)C | 8*
CN1CCN(C(c2ccccc2)c2ccccc2)CC1 | 69
N#CC1=C(N)OC(c2ccco2)=C(C#N)C1c1ccco1 (centres undefined) | 56
O=C(CC1NCCN(Cc2ccccc2)C1=O)N/N=C\c1cc(Cl)cc(Cl)c1O (centres undefined) | 35*!
O=C(NCC1CCN(Cc2ccco2)CC1)c1ccc(Cl)cc1 | 75
COc1ccccc1-c1cc2c(SCC(=O)Nc3ccc(C(C)=O)cc3)nccn2n1 | 80
Nc1cc2c3c(c1)CCC(=O)N3CCC2 | 21*
Fc1ccc(-c2noc(-c3ccc4c(c3)CCO4)n2)cc1 | 59
